# Experimental data: PubChem BioAssay (NCATS)
# Records with an inconclusive call do not appear. Where a call stands in place of a potency, no number is given. Active and inactive are the calls of the source. Unless noted, the call rests on the fitted dose curve; in most records, active means well fitted curve in the direction sought with a large enough effect; inconclusive means small, poorly fitted or top-dose-only effect, or another doubt; inactive means no such curve, though single readings can be large; an effect the other way counts as inactive or inconclusive.
# What was measured:
# [1] = target: Voltage-gated inwardly rectifying potassium channel KCNH2 (Homo sapiens) (UniProt Q12809); experiment: qHTS Assay for Small Molecule Inhibitors of the Human hERG Channel Activity (AID 588834);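 further: lower thallium flux fluorescence means stronger hERG block; nearly all actives have a fitted effect of over 50% in size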; further: potency means the concentration at half of the fitted maximal effect
# In short: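 Step 1: BacMam hERG transduction of U2OS, 4 hrs RT. Step 2: overnight 37 °C, plate 2000 cells/well, 4 hr. Step 3: FluxOR load, compound 10 min, stimulate, read fluorescence.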
# [2] = target: Luciferin 4-monooxygenase (Photinus pyralis) (UniProt P08659); experiment: Biochemical firefly luciferase enzyme assay for NPC (AID 624030);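 further: purified P. pyralis luciferase at 10 nM with luciferin and ATP substrate; series mostly up to about 59 µM; nearly all actives have a fitted effect of over 70% in size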
# In short: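 Direct inhibition of firefly luciferase enzyme (10 nM final, 50 mM Tris Acetate) assessed by luminescence within 5 minutes. Percent activity scaled between DMSO and PTC124 positive control, with concentration-effect curves classified by fit quality and response.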
# [3] = S16 Schwann cell PMP22 intronic element firefly luciferase assay (AID 624032); further: nearly all actives have a fitted effect of over 30% in size; further: potency means the concentration at half of the fitted maximal effect
# In short: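 Luciferase reporter of PMP22 intronic-element expression in stably transfected S16 rat Schwann cells, read by ONE-Glo luminescence after 24 h compound exposure at 37 C. Activity scaled between DMSO (0%) and positive-control PTC124; concentration-effect curves quality-classified.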
# [4] = S16 Schwann cell viability assay (CellTiter-Glo assay) (AID 624031);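 further: native untransfected S16 rat Schwann cells; cellular ATP luminescence as a viability measure; series mostly up to about 58 µM; nearly all actives have a fitted effect of over 70% in size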
# In short: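 Parental S16 cells, 24 h compound, 37 °C. ATP-luminescence viability; DMSO = 0% activity, empty wells as reference; curves classified by fit quality and efficacy.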
# [5] = S16 Schwann cell PMP22 intronic element beta-lactamase assay (AID 624044; calls by dose curve; further: nearly all actives have a fitted effect of over 15% in size)
# In short: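 Beta-lactamase reporter under a PMP22 intronic regulatory element in stable S16 rat Schwann cells; 24 h compound exposure. 460 nm blue signal normalized between DMSO (0%) and potassium clavulanate, with 535 nm FRET tracking viability; curves classed by r2 and response.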
# Voltage-gated inwardly rectifying potassium channel KCNH2 (Homo sapiens), sequence (Q12809 whole entry, looked up): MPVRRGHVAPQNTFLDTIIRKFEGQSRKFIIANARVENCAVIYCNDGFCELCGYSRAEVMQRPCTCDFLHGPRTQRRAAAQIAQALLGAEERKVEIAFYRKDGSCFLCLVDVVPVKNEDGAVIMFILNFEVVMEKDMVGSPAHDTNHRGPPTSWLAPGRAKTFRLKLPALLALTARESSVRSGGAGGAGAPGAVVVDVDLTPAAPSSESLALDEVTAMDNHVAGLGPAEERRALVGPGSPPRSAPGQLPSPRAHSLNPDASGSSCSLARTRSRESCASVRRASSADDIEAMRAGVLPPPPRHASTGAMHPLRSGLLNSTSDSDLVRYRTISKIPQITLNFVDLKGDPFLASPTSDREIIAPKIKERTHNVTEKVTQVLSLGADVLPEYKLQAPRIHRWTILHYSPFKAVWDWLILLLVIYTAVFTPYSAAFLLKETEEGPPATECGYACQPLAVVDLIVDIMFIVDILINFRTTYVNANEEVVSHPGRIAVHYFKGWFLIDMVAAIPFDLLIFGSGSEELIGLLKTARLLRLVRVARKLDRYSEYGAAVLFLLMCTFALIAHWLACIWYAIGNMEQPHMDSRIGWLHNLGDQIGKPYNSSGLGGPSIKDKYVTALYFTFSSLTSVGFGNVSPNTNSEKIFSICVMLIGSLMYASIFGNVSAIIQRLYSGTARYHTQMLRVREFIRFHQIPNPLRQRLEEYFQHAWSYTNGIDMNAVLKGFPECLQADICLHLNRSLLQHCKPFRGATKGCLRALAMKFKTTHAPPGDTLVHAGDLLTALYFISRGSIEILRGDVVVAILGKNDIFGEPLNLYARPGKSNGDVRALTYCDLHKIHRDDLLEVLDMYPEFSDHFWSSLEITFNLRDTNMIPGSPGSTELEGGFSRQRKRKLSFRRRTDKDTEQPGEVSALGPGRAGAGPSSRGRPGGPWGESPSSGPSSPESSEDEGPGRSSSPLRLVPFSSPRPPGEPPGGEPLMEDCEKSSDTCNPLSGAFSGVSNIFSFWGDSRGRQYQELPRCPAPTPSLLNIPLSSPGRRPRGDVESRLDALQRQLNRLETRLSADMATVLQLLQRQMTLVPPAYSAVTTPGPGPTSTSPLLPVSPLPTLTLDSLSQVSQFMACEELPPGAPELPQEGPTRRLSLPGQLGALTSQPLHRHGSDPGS
# Luciferin 4-monooxygenase (Photinus pyralis), sequence (P08659 whole entry, looked up): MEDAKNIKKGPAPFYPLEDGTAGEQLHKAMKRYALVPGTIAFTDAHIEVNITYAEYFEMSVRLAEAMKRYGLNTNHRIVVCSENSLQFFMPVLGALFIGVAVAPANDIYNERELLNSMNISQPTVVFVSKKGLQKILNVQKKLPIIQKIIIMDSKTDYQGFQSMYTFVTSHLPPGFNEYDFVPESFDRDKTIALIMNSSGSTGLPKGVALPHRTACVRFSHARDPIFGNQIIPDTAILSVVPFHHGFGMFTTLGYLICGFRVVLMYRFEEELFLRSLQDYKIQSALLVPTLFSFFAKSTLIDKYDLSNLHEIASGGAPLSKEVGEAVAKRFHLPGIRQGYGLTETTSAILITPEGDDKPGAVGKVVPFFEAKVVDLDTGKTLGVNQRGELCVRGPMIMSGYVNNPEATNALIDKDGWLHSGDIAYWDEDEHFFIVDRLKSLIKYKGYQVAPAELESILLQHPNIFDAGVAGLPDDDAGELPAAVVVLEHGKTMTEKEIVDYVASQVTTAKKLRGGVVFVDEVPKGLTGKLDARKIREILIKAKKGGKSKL
Compound,Potency [1],Potency [2],Potency [3],Potency [4],Potency [5]
CCNC(=O)N1CCN(CCCC(c2ccc(F)cc2)c2ccc(F)cc2)CC1,56.2 nM (active),inactive,1440 nM (active),,
C[C@H](CS)C(=O)N1CCC[C@H]1C(=O)O,inactive,inactive,inactive,,
CC(N=C(NC#N)Nc1ccncc1)C(C)(C)C (centres undefined),inactive,inactive,inactive,inactive,inactive
CCCCNc1c(C(=O)OCC)c(C)nc2c1cnn2CC,inactive,inactive,,,inactive
CCN(Cc1ccncc1)C(=O)C(CO)c1ccccc1 (centres undefined),inactive,inactive,,inactive,inactive
O=C1CC2(CCCC2)CC(=O)N1CCCCN1CCN(c2ncccn2)CC1,,inactive,inactive,inactive,
C[N+](C)(C)CCOC(=O)CCC(=O)OCC[N+](C)(C)C,,inactive,inactive,inactive,
CC1=NS(=O)(=O)c2cc(Cl)ccc2N1,,inactive,,inactive,
CC(C)COCC(CN(Cc1ccccc1)c1ccccc1)N1CCCC1 (centres undefined),inactive,inactive,,,inactive
CCn1nc(C(=O)O)c(=O)c2cc3c(cc21)OCO3,inactive,inactive,inactive,inactive,inactive
CCN(CC)CCNC(=O)c1cc(S(C)(=O)=O)ccc1OC,,inactive,inactive,inactive,
CCOC(=O)c1cnc2c(cnn2CC)c1NN=C(C)C,,inactive,inactive,inactive,inactive
CCCCNc1ccc(C(=O)OCCN(C)C)cc1,,inactive,inactive,inactive,
O=C(CCCN1CCC(O)(c2cccc(C(F)(F)F)c2)CC1)c1ccc(F)cc1,,inactive,inactive,,
